Activity calls are given as the source filed them. The calls were made as follows: active = hit-call score of the fitted dose curve at least 0.9, where 1 is the maximum; inactive = score below 0.9.
read-out: Glutathione S-transferase M3 (GSTM3), GSTM3 (gene 2947); test: LTEA_HepaRG_GSTM3: Life Technologies and Expression Analysis (LTEA) Assay for Glutathione S-transferase M3 (GSTM3) using HepaRG (AID 2283501); details: mRNA level, 48 h; actives raise or lower the signal
Procedure, shortened: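 GSTM3 transcript levels came from Fluidigm TaqMan qRT-PCR normalized to three housekeeping genes, fitted in both directions against DMSO. HepaRG cultures received chemicals for 48 h in serum-free induction medium (0.5% DMSO), 8 half-log concentrations up to 100 uM, duplicate.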

| SMILES | outcome | AC50 |
| --- | --- | --- |
| COc1cc2c(c(OC)c1OC)-c1ccc(OC)c(=O)cc1[C@@H](NC(C)=O)CC2 | inactive |  |
| O=C(O)c1ccc2c(c1)nc(C(=O)NC1CCN(C3CC3)CC1)n2Cc1cc(-c2ccc(Cl)s2)on1 | inactive |  |
| Nc1ccn([C@@H]2O[C@H](CO)[C@@H](O)[C@@H]2O)c(=O)n1 | inactive |  |
| CCc1ccc(O)c(C(C)(C)C)c1 | inactive |  |
| CCOC(N)=O | inactive |  |
| c1ccc(C(O[C@@H]2CCCN(CCc3ccc4c(c3)OCO4)C2)c2ccccc2)cc1 |  | 90.3 µM (active) |
| NC(=O)N(O)[C@@H]1COc2cc(OCc3ccccc3)ccc21 | inactive |  |
| O=c1[nH]cnc2c1ncn2[C@H]1CC[C@@H](CO)O1 | inactive |  |
| CCCCN1C(=O)[C@@H]([C@H](O)C2CCCCC2)NC(=O)C12CCN(Cc1ccc(Oc3ccc(C(=O)O)cc3)cc1)CC2 |  | 4.76 µM (active) |
| CNC(C)=O | inactive |  |
| OCCNCCO | inactive |  |
| CCCCCCCCN(C)C | inactive |  |
| c1ccc2ncccc2c1 | inactive |  |
| CCCCCCOC(=O)CC(CC(=O)OCCCCCC)(OC(=O)CCC)C(=O)OCCCCCC | inactive |  |
| Cc1ncc([C@@H](CCCCCCc2ccc3c(n2)NCCC3)CC(=O)O)cn1 | inactive |  |
| CCCCCCCCCCCCCCCCOS(=O)(=O)O | inactive |  |
| CCN(CC)C(=S)SSC(=S)N(CC)CC | inactive |  |

From PubChem BioAssay (EPA / NIEHS)
